High-throughput results deposited in PubChem by University of Kansas High Throughput Screening Laboratory.
mHTT CaM bind = disrupts binding of mutant huntingtin to calmodulin | P42858 | AlphaScreen His-mHTT/GST-CaM binding, luminescence | inhibition, % at 15 µM | 190,000 tested, 3.6% active | AID 1671202;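 note: 0% = both proteins with DMSO and 100% = one protein alone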
Pf apPOL block = Pf-apPOL DNA polymerase inhibition; 210,000 tested, 0.25% active; AID 1794808; Recombinant Pf-apPOL, molecular beacon fluorescence, 1.5 h; inhibition, % at 10 µM
* hit, by the source's call. Most compounds without a hit are left out; they make up all but 3.5% or so of the library. Cut-off read from the data, not from the text of the source: active = inhibition above about 50%; inactive = the rest.

How did CCOc1cc(/C=C2\C(=O)Nc3ccc(Br)cc32)cc(Br)c1OCC do in these assays?
mHTT CaM bind: 9.0; Pf apPOL block: 0.2

What do the screens show for `Fc1ccc(N2COc3cc4c(cc3C2)OCO4)cc1`?
mHTT CaM bind: 9.0; Pf apPOL block: -6.5

Results for COc1cccc(CNc2cccc3cccnc23)c1O ?
mHTT CaM bind: 54.0*; Pf apPOL block: -5.3

What do the screens show for `O=C(c1cnn(-c2ccccc2)c1C(F)(F)F)N1CCOCC1`?
mHTT CaM bind: 1.6; Pf apPOL block: -3.7

What do the screens show for `C=CCc1cc(OC)c(O)c(-c2cc(CC=C)cc(OC)c2O)c1`?
mHTT CaM bind: 61.0*; Pf apPOL block: 1.9

Results for Cc1ccc(Nc2c([N+](=O)[O-])cc([N+](=O)[O-])c3cccnc23)cc1 ?
mHTT CaM bind: 51.0*; Pf apPOL block: -2.2

How did COc1cc(C(Nc2cc(C)ccn2)c2ccc3ccc(C)nc3c2O)cc(OC)c1OC (centres undefined) do in these assays?
mHTT CaM bind: 89.0*; Pf apPOL block: 1.5

Results for CC(=O)N1N=C(c2ccc(Br)cc2)CC1c1ccc(Br)cc1 (centres undefined) ?
mHTT CaM bind: 4.0; Pf apPOL block: -10.4

How did COc1ccc([C@H]2C=C3CNS(=O)(=O)[C@H]3C[C@H]2OC(=O)c2ccc(C(F)(F)F)cc2)cc1 do in these assays?
mHTT CaM bind: 99.8*; Pf apPOL block: -9.8

How did O=C1c2cccc([N+](=O)[O-])c2C(=O)N1CNc1cc(Cl)ccc1Cl do in these assays?
mHTT CaM bind: 20.0; Pf apPOL block: -0.5

How did Cc1cccc(CN2CCCn3nc(C(=O)Nc4ccc(F)cc4C)cc3C2=O)c1 do in these assays?
mHTT CaM bind: 5.7; Pf apPOL block: 74.0*

Results for COc1ccc(C=CC(=O)NCC(C)(O)CSC)cc1OC (centres undefined) ?
mHTT CaM bind: -1.3; Pf apPOL block: 5.3

What do the screens show for `CC1(C)C(C=C(Cl)Cl)C1C(=O)Nc1ccc(S(=O)(=O)Nc2ncccn2)cc1` (centres undefined)?
mHTT CaM bind: 11.0; Pf apPOL block: -2.0

What do the screens show for `O=C(COc1ccc(Br)cc1)Nc1cccc(NC(=O)c2cccs2)c1`?
mHTT CaM bind: 0.3; Pf apPOL block: -1.1

How did O=C1NC2(CCN(C(=O)c3ccccc3F)CC2)Nc2c(Cl)cccc21 do in these assays?
mHTT CaM bind: 8.1; Pf apPOL block: -1.2

What do the screens show for `COCc1cc(C)nc(SCC(=O)Nc2cccc(C(C)=O)c2)c1C#N`?
mHTT CaM bind: -4.1; Pf apPOL block: -2.3

What do the screens show for `CCN1C(=O)C(=Cc2ccc(O)c(OC)c2)SC1=S`?
mHTT CaM bind: 38.8; Pf apPOL block: -25.8

How did Cc1ccc(N2COc3cc4c(cc3C2)OCO4)cc1C do in these assays?
mHTT CaM bind: 18.0; Pf apPOL block: -1.1

How did CC(=O)Nc1cc(C(=O)NC(C)C)c2ccc(C)nc2c1 do in these assays?
mHTT CaM bind: -6.3; Pf apPOL block: 31.5

How did O=C(Oc1ccc2c(c1)OC(=Cc1ccco1)C2=O)c1ccccc1 do in these assays?
mHTT CaM bind: 8.6; Pf apPOL block: -1.4

Results for COc1ccccc1N1C(=O)C2C(c3cccc(OC)c3O)NC(CC(C)C)(C(=O)O)C2C1=O (centres undefined) ?
mHTT CaM bind: 0.0; Pf apPOL block: -6.8

Results for CC1=C(/C=C/c2ccc(Cl)cc2Cl)C(=O)c2ccccc2C1=O ?
mHTT CaM bind: 67.8*; Pf apPOL block: -5.9

What do the screens show for `Cc1ccc(N=C2C(=O)N(CN3CCc4ccccc4C3)c3ccccc32)cc1`?
mHTT CaM bind: 8.0; Pf apPOL block: -0.4

How did Cc1ccccc1Nc1nc(-c2c(C)nc3sccn23)cs1 do in these assays?
mHTT CaM bind: 56.0*; Pf apPOL block: -3.8

How did Cc1ccc(C2SCCN2S(C)(=O)=O)cc1 (centres undefined) do in these assays?
mHTT CaM bind: -1.0; Pf apPOL block: -7.4

How did Cc1ccc(C2=NN(C(=O)CN3CCOCC3)C(c3cc(C)ccc3C)C2)c(C)c1 (centres undefined) do in these assays?
mHTT CaM bind: 65.4*; Pf apPOL block: -2.5

How did CN(C=CC=C(C#N)C#N)c1ccccc1 do in these assays?
Pf apPOL block: -15.0

Results for CN1CCN(c2ccc3c(c2)Oc2ccccc2CN(Cc2cn(Cc4ccc(C(F)(F)F)cc4)nn2)S3(=O)=O)CC1 ?
mHTT CaM bind: 72.4*; Pf apPOL block: -5.7

Results for COc1ccc(C2C(C#N)=C(N)Oc3n[nH]c(-c4cccs4)c32)c(OC)c1OC (centres undefined) ?
mHTT CaM bind: 15.0; Pf apPOL block: 2.0

Results for COC(=O)C(C)NC(=O)N1CCC2(CC1)Nc1cc(F)ccc1-n1cccc12 (centres undefined) ?
mHTT CaM bind: 37.9; Pf apPOL block: 3.5

How did O=C(CC1(O)C(=O)N(CCc2ccccc2)c2ccccc21)c1ccncc1 (centres undefined) do in these assays?
mHTT CaM bind: 23.4; Pf apPOL block: 2.2

What do the screens show for `Cc1cc(S(=O)c2cc(C)cc(C(C)(C)C)c2O)c(O)c(C(C)(C)C)c1`?
mHTT CaM bind: 72.3*

How did Cc1ccc(O)c(N=Cc2ccc(Cl)c([N+](=O)[O-])c2)c1 do in these assays?
mHTT CaM bind: 23.0; Pf apPOL block: -0.2

What do the screens show for `O=C(c1cc2nc(-c3cccs3)cc(C(F)(F)Cl)n2n1)N1CCCCCC1`?
mHTT CaM bind: -3.0; Pf apPOL block: 0.6

Results for O=C(Nc1nc2c(F)cccc2s1)c1ccc([N+](=O)[O-])o1 ?
mHTT CaM bind: 3.5; Pf apPOL block: 2.6

How did N#CC1=C(N)Oc2n[nH]c(-c3ccc(Cl)c(Cl)c3)c2C1c1ccc(O)c(O)c1 (centres undefined) do in these assays?
mHTT CaM bind: 99.0*; Pf apPOL block: 0.0

What do the screens show for `COc1cccc(-c2oncc2CN2CCN(c3ccccc3)CC2)c1`?
mHTT CaM bind: 18.9; Pf apPOL block: -1.0

How did Cc1cc(N2CCN(C)CC2)nc2ccc(NC(=O)/C=C/c3cccnc3)cc12 do in these assays?
mHTT CaM bind: 5.0; Pf apPOL block: -6.3

How did COc1ccc(/C=C2\C(=O)Nc3ccc(Br)cc32)cc1O do in these assays?
mHTT CaM bind: 99.0*; Pf apPOL block: -8.0

What do the screens show for `c1coc(CNc2ccc3c(c2)OCO3)c1`?
mHTT CaM bind: 71.4*; Pf apPOL block: 1.8

What do the screens show for `N#Cc1c(C(F)(F)F)cc(-c2ccccc2)nc1SCCC(N)=O`?
mHTT CaM bind: -23.9; Pf apPOL block: -8.7

How did O=[N+]([O-])c1ccc(C2Nc3ccccc3-c3nc4ccccc4n32)cc1 (centres undefined) do in these assays?
mHTT CaM bind: 54.0*; Pf apPOL block: -2.7

Results for Brc1ccc2ncnc(N3CCCC3)c2c1 ?
mHTT CaM bind: -1.8; Pf apPOL block: -2.5

What do the screens show for `O=C(CSc1nnc2ccc(-c3ccccc3)nn12)NCc1ccccc1Cl`?
mHTT CaM bind: -4.3; Pf apPOL block: 2.1

What do the screens show for `NC(=NNS(=O)(=O)c1ccccc1OC(F)(F)F)c1ccc(C(F)(F)F)cn1`?
Pf apPOL block: 2.6

What do the screens show for `O=C(Cn1cnc2c(oc3ccccc32)c1=O)Nc1cc(F)ccc1F`?
mHTT CaM bind: -1.2; Pf apPOL block: -3.1

What do the screens show for `COc1ccc(C(O)CN2CCN(C3CCCCC3)CC2)cc1OC` (centres undefined)?
mHTT CaM bind: -5.7; Pf apPOL block: -1.3

What do the screens show for `CC1CN(Cc2cc([N+](=O)[O-])c3cccnc3c2O)CC(C)O1` (centres undefined)?
mHTT CaM bind: 100.0*; Pf apPOL block: -4.5
